Source: PubChem BioAssay AID1159580 (chemical genetic matrix, 2015)
Among all 5,500 compounds or so, about 2,000 (36%) were called active. About 18% were inconclusive and are not listed. Rule as the data show it: active = normalized growth mostly below about 0.91 (no sharp cut-off); inconclusive = no clear call, values can overlap the other calls; inactive = mostly above about 0.92. The list shows a part of the results.

Test: chemical genetic growth profiling, strain panel (AID 1159580);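 also: tested at 20 µM; growth read once vehicle control cultures reached saturation at 30 °C; 1 = growth at the plate median or of vehicle wells; lower values mean less growth of the strain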
Conditions: growth OD

Measured: normalized growth

COc1ccc2c(=O)ccoc2c1
inactive: S. cerevisiae deletion strains, locus YJR043C, strain POL32, stronger effect = lower value 1.01 | S. cerevisiae deletion strains, locus YJR075W, strain HOC1, stronger effect = lower value 1.04 | S. cerevisiae deletion strains, locus YKL009W, strain mrt4, stronger effect = lower value 0.99 | S. cerevisiae deletion strains, locus YKL068W, stronger effect = lower value 1.03 | S. cerevisiae deletion strains, locus YKL085W, strain MDH1 (second series), stronger effect = lower value 1.03 | S. cerevisiae deletion strains, locus YKL085W, strain MDH1, stronger effect = lower value 1.03 | S. cerevisiae deletion strains, locus YKL160W, strain elf1, stronger effect = lower value 1.02 | S. cerevisiae deletion strains, locus YKL190W, strain CNB1, stronger effect = lower value 1.02 | S. cerevisiae deletion strains, locus YKR001C, strain vps1, stronger effect = lower value 0.947 | S. cerevisiae deletion strains, locus YKR026C, strain gcn3, stronger effect = lower value 1.03 | S. cerevisiae deletion strains, locus YKR091W, strain srl3, stronger effect = lower value 1.02 | S. cerevisiae deletion strains, locus YLL001W, strain dnm1, stronger effect = lower value 1.02 | S. cerevisiae deletion strains, locus YLL026W, stronger effect = lower value 1.02 | S. cerevisiae deletion strains, locus YLL041C, strain sdh2, stronger effect = lower value 0.972 | S. cerevisiae deletion strains, locus YLR027C, strain aat2, stronger effect = lower value 1.02 | S. cerevisiae deletion strains, locus YLR039C, strain RIC1, stronger effect = lower value 1.01 | S. cerevisiae deletion strains, locus YLR058C, strain SHM2, stronger effect = lower value 1.02 | S. cerevisiae deletion strains, locus YLR102C, strain apc9, stronger effect = lower value 1.01 | S. cerevisiae deletion strains, locus YLR221C, strain rsa3, stronger effect = lower value 1.03 | S. cerevisiae deletion strains, locus YLR258W, strain gsy2, stronger effect = lower value 1.02 | S. cerevisiae deletion strains, locus YLR262C, strain YPT6 (second series), stronger effect = lower value 1.04 | S. cerevisiae deletion strains, locus YLR262C, strain YPT6, stronger effect = lower value 1.06 | S. cerevisiae deletion strains, locus YLR268W, strain sec22, stronger effect = lower value 0.987 | S. cerevisiae deletion strains, locus YLR320W, strain mms22, stronger effect = lower value 1.03 | S. cerevisiae deletion strains, locus YLR330W, strain CHS5, stronger effect = lower value 1.02 | S. cerevisiae deletion strains, locus YLR342W, strain FKS1 (second series), stronger effect = lower value 1.03 | S. cerevisiae deletion strains, locus YLR342W, strain FKS1, stronger effect = lower value 1.02 | S. cerevisiae deletion strains, locus YLR357W, strain rsc2, stronger effect = lower value 1.02 | S. cerevisiae deletion strains, locus YLR370C, strain arc18, stronger effect = lower value 1.02 | S. cerevisiae deletion strains, locus YLR371W, strain rom2, stronger effect = lower value 1.02 | S. cerevisiae deletion strains, locus YLR384C, strain iki3, stronger effect = lower value 1.02 | S. cerevisiae deletion strains, locus YLR418C, strain cdc73, stronger effect = lower value 0.979 | S. cerevisiae deletion strains, locus YML016C, strain PPZ1, stronger effect = lower value 1.01 | S. cerevisiae deletion strains, locus YML032C, strain rad52, stronger effect = lower value 0.993 | S. cerevisiae deletion strains, locus YML120C, strain ndi1, stronger effect = lower value 1.03 | S. cerevisiae deletion strains, locus YML124C, strain tub3, stronger effect = lower value 1.01 | S. cerevisiae deletion strains, locus YMR058W, strain fet3, stronger effect = lower value 1.02 | S. cerevisiae deletion strains, locus YMR078C, strain ctf18, stronger effect = lower value 1.01 | S. cerevisiae deletion strains, locus YMR125W, strain sto1, stronger effect = lower value 1.03 | S. cerevisiae deletion strains, locus YMR129W, stronger effect = lower value 1.02 | S. cerevisiae deletion strains, locus YMR205C, strain PFK2, stronger effect = lower value 1.03 | S. cerevisiae deletion strains, locus YMR223W, strain ubp8, stronger effect = lower value 0.986 | S. cerevisiae deletion strains, locus YMR231W, strain pep5, stronger effect = lower value 1.02 | S. cerevisiae deletion strains, locus YMR263W, strain SAP30, stronger effect = lower value 1.02 | S. cerevisiae deletion strains, locus YMR307W, strain GAS1, stronger effect = lower value 1.02 | S. cerevisiae deletion strains, locus YNL067W, strain RPL9B, stronger effect = lower value 1.01 | S. cerevisiae deletion strains, locus YNL071W, strain lat1, stronger effect = lower value 1.05 | S. cerevisiae deletion strains, locus YNL128W, strain TEP1, stronger effect = lower value 1.03 | S. cerevisiae deletion strains, locus YNL153C, strain GIM3, stronger effect = lower value 1.01 | S. cerevisiae deletion strains, locus YNL209W, strain ssb2, stronger effect = lower value 1.02 | S. cerevisiae deletion strains, locus YNL233W, strain BNI4, stronger effect = lower value 1.01 | S. cerevisiae deletion strains, locus YNL248C, strain rpa49, stronger effect = lower value 1.03 | S. cerevisiae deletion strains, locus YNL250W, strain rad50, stronger effect = lower value 1.05 | S. cerevisiae deletion strains, locus YNL271C, strain bni1, stronger effect = lower value 1 | S. cerevisiae deletion strains, locus YNL298W, strain CLA4, stronger effect = lower value 0.977 | S. cerevisiae deletion strains, locus YNL307C, strain MCK1, stronger effect = lower value 0.984 | S. cerevisiae deletion strains, locus YNL322C, strain KRE1 (second series), stronger effect = lower value 1.03 | S. cerevisiae deletion strains, locus YNL322C, strain KRE1, stronger effect = lower value 1.02 | S. cerevisiae deletion strains, locus YNR049C, strain mso1, stronger effect = lower value 1.02 | S. cerevisiae deletion strains, locus YNR052C, strain pop2, stronger effect = lower value 1 | S. cerevisiae deletion strains, locus YOL006C, strain TOP1, stronger effect = lower value 0.962 | S. cerevisiae deletion strains, locus YOL012C, strain htz1 0.848 | S. cerevisiae deletion strains, locus YOL147C, strain pex11, stronger effect = lower value 1.01 | S. cerevisiae deletion strains, locus YOR001W, strain rrp6, stronger effect = lower value 1.03 | S. cerevisiae deletion strains, locus YOR061W, strain CKA2, stronger effect = lower value 1.02 | S. cerevisiae deletion strains, locus YOR069W, strain VPS5, stronger effect = lower value 1.01 | S. cerevisiae deletion strains, locus YOR070C, strain gyp1, stronger effect = lower value 1.02 | S. cerevisiae deletion strains, locus YOR080W, strain dia2, stronger effect = lower value 1.01 | S. cerevisiae deletion strains, locus YOR083W, strain WHI5, stronger effect = lower value 1.02 | S. cerevisiae deletion strains, locus YOR106W, strain vam3, stronger effect = lower value 1.03 | S. cerevisiae deletion strains, locus YOR136W, strain idh2, stronger effect = lower value 1.01 | S. cerevisiae deletion strains, locus YOR144C, strain elg1, stronger effect = lower value 1 | S. cerevisiae deletion strains, locus YOR184W, strain ser1, stronger effect = lower value 0.988 | S. cerevisiae deletion strains, locus YOR265W, strain rbl2, stronger effect = lower value 1.01 | S. cerevisiae deletion strains, locus YOR270C, strain vph1, stronger effect = lower value 1.03 | S. cerevisiae deletion strains, locus YOR290C, strain snf2, stronger effect = lower value 1.04 | S. cerevisiae deletion strains, locus YOR316C, strain cot1, stronger effect = lower value 1.01 | S. cerevisiae deletion strains, locus YPL051W, strain arl3, stronger effect = lower value 1.02 | S. cerevisiae deletion strains, locus YPL055C, strain LGE1, stronger effect = lower value 1.04 | S. cerevisiae deletion strains, locus YPL078C, strain atp4, stronger effect = lower value 1.02 | S. cerevisiae deletion strains, locus YPL106C, strain sse1, stronger effect = lower value 1.01 | S. cerevisiae deletion strains, locus YPL240C, strain hsp82, stronger effect = lower value 1.03 | S. cerevisiae deletion strains, locus YPL241C, strain CIN2, stronger effect = lower value 1.02 | S. cerevisiae deletion strains, locus YPR119W, strain clb2, stronger effect = lower value 1.01 | S. cerevisiae deletion strains, locus YPR141C, strain kar3, stronger effect = lower value 1.01 | S. cerevisiae deletion strains, locus YPR163C, strain tif3, stronger effect = lower value 1.01 | S. cerevisiae deletion strains, locus YPR167C, strain met16, stronger effect = lower value 1.02 | S. cerevisiae deletion strains, strain wtn01, stronger effect = lower value 0.997 | S. cerevisiae strains, strain wild type, stronger effect = lower value 1.02
